Our source for the Potency, activity change, negative = inhibition and outcome values is PubChem BioAssay (NCATS).

Records with an inconclusive call do not appear. A number with no mark means an inactive call. Active and inactive are the calls of the source. The call rests on the fitted dose curve; in most records, active means well fitted inhibition curve with a large enough effect; inconclusive means small, poorly fitted or top-dose-only effect; inactive means no such curve, though single readings can be large or run the other way.

The subject of assay [1] is Zika virus NS2B-NS3 protease (unlinked complex). Nature of the assay: Primary screen GU Rhodamine qHTS for Zika virus inhibitors: Unlinked NS2B-NS3 protease assay (AID 1347159). Further: nearly all actives have a fitted effect of over 60% in size. An outline of the steps:
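Enzyme 25 nM in Tris-HCl pH 8.0 + 0.01% Tween 20; compounds up to 114 microM, 15 min RT dark; + Rhod110 substrate 1.5 microM; read t0 and 15 min; delta fluorescence → % inhibition → 4-parameter Hill fit.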
In general terms: Quantitative high-throughput screening tests each substance at several concentrations.

The subject of assay [2] is Zika virus NS2B-NS3 protease (linked construct). As to the kind of experiment: Primary screen NINDS Rhodamine qHTS for Zika virus inhibitors (AID 1347160). Further: nearly all actives have a fitted effect of over 55% in size. An outline of the steps: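 Enzyme (25 nM, linked NS2B-NS3) was preincubated 15 min with compound in 10 mM Tris-HCl pH 8.0, 0.01% Tween 20. Rhodamine110 substrate (1.5 microM) was then added and fluorescence read at start and after 15 min.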
On the % scale 0 is the no-effect control and ±100 the full control effect.

As for `COc1c2c(c(C)c3c1C(=O)OC3)OC1(C)CC(O)C34OC(OC)(OC3(C)C)C(O)CC4(C)C1C2` (centres undefined), the Potency entry in assay [1] and in assay [2] was “inactive” in each case.

As to `Cc1ccccc1-n1c([C@H](C)Nc2nc(N)nc3nc[nH]c23)nc2cccc(C)c2c1=O`, the Potency result in assay [1] and in assay [2] was “inactive” throughout.

In the case of `C/C(=C\CC[C@@H](C)[C@H]1CC(O)[C@@]2(C)C3CC[C@H]4C(C)(C)[C@@H](OC5OCC(O)C(O)C5OC5OC(CO)C(O)C(O)C5O)CC[C@@]45C[C@@]35CC(O)[C@]12C)C(=O)O` (some centres undefined), the Potency entry in assay [1] and in assay [2] was “inactive” throughout.

As for `C[C@@H]1O[C@@H](O[C@H]2[C@H](OC(=O)[C@]34CCC(C)(C)C[C@H]3C3=CCC5[C@@]6(C)CC[C@H](O[C@@H]7O[C@H](C(=O)O)[C@@H](O)[C@H](O)[C@H]7O[C@@H]7O[C@H](CO)[C@H](O)[C@H](O)[C@H]7O)[C@@](C)(C=O)C6CC[C@@]5(C)[C@]3(C)C[C@H]4O)O[C@H](C)[C@H](O[C@@H]3O[C@H](C)[C@H](O)[C@H](O)[C@H]3O)[C@@H]2O)[C@H](O)[C@H](O)[C@H]1O[C@@H]1OC[C@@H](O)[C@H](O[C@@H]2O[C@H](CO)[C@@H](O)[C@H](O)[C@H]2O)[C@H]1O` (some centres undefined), the activity change, negative = inhibition in assay [1] was 4.39% [at 19.1 µM]. Besides, the outcome in assay [2] is “inactive [at 10.7 µM]”.

For `COc1ccccc1NC(=O)OCC1CCN(C(=O)OC(C)(C)C)CC1`, the Potency result in assay [1] and in assay [2] was “inactive” throughout.

For the compound `O=C1N=C(N2CCOCC2)CN1c1ccc(Cl)cc1`, the Potency entry in assay [1] and in assay [2] was “inactive” in each case.

Consider `OC[C@@]1(O)CO[C@@H](OC[C@H]2O[C@@H](Oc3c[nH]c4ccccc34)[C@H](O)[C@@H](O)[C@@H]2O)[C@@H]1O`, for which the Potency result in assay [1] and in assay [2] was “inactive” each time.
